The values below come from PubChem BioAssay.

For assay [1], the system named is Wnt5a (protein binding on small-molecule microarray). Nature of the assay: Wnt5a binders on small-molecule microarray, primary screen, biophysical, 635/667 nm fluorescence (AID 1142).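 Also: fluorescence read at 667 nm with signal to noise per printed feature.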 The note with it: 635 nm fluorescence, higher = more signal.
The nature of assay [2]: cell viability in Huh7 cells, primary screen, cytotoxicity control for HCV replication inhibitor project, CellTiter-Glo luminescence, basal, 48 h (AID 1143).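 Also: Huh7 hepatoma cells carrying a hepatitis C replication reporter with no stimulus; test concentration not given here.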 As to conditions: Huh7 HCV replicon, higher = more signal, called active from +8 up or from −8 down.
Assay [3] can be described thus: P. aeruginosa biofilm formation inhibitors, primary screen, PAO1 strain, BacTiter-Glo luminescence, LB-PBS (AID 1144). The note with it: 12 h, higher = more signal.
Assay [4] can be described thus: CREB reporter modulators without forskolin, primary screen, cell-based, PC12, CRE-LacZ reporter, unstimulated (AID 1145). The note with it: no forskolin, luminescence, 4.5 h, higher = more signal, called active from +8 up or from −8 down.
A short description of assay [5]: CREB reporter modulators under forskolin, primary screen, cell-based, PC12, CRE-LacZ reporter, forskolin-stimulated (AID 1146).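 Also: PC12 cells with 6xCRE LacZ reporter stimulated by forskolin 10 µM; beta-galactosidase reporter signal reflecting CREB driven transcription.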 The note with it: luminescence, 4.5 h, higher = more signal, called active from +8 up or from −8 down.
Assay [6] concerns the target Streptavidin (Streptomyces avidinii) (UniProt P22629). Nature of the assay: streptavidin binders on small-molecule microarray, primary screen, artefact control for SMM compound annotation, biophysical, 635/667 nm fluorescence (AID 1147).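 Also: signal reflects streptavidin binding to arrayed compounds as a control protein.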 The note with it: streptavidin binding, higher = more signal.
Assay [7] is described as follows: small-molecule binders of probe aInhba, primary screen, biochemical, small-molecule microarray, 635/667 nm fluorescence (AID 1148).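 Also: score merges 667nm spot fluorescence with signal-to-noise for antibody binding to printed compounds.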 As to conditions: higher = more signal.
For assay [8], the target named is Torsin-1A (Homo sapiens) (UniProt O14656). Put plainly: torsin A binders from cell lysate, primary screen, small-molecule microarray, wild-type, 635/667 nm (AID 1149). As to conditions: COS7 hTOR1A-WT lysate, 635 nm fluorescence, higher = more signal.
Chain of Torsin-1A (Homo sapiens) (O14656 whole entry, looked up): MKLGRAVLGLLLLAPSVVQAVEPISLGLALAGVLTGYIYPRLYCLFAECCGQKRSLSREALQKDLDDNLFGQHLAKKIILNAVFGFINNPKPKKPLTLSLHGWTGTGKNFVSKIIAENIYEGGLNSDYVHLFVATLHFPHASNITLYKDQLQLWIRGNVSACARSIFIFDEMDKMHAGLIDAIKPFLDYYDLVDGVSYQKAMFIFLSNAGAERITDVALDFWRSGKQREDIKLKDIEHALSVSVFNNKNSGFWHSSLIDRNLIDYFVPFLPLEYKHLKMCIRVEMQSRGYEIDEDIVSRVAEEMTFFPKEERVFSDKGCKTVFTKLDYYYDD
For assay [9] the target is unchanged. Nature of the assay: small-molecule binders of mutant TOR1A in lysate, primary screen, cell lysate, small-molecule microarray, COS7 lysate, 635/667 nm fluorescence (AID 1150).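 Also: score pools 667 nm emission and signal to noise measuring lysate protein binding.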 The note with it: COS7 hTOR1A mutant lysate, 635 nm fluorescence, higher = more signal.
The subject of assay [10] is Sonic hedgehog protein (Shh). Put plainly: small-molecule binders of Shh protein, primary screen, biochemical, small-molecule microarray, 635/667 nm fluorescence (AID 1151).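 Also: Shh protein binding to compounds spotted on small-molecule microarray slides; score combines spot fluorescence intensity with signal-to-noise across triplicate slides.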 As to conditions: small-molecule microarray binding, 635 nm fluorescence; higher = more signal.
Assay [11] can be described thus: E. coli DRC41 culture turbidity changes, primary screen, E. coli filamentation inducer project, strain DRC41, OD650, 48 h (AID 1152).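 Also: E. coli MC1000 strain DRC41 lacking acrAB efflux pump and sulA.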 The note with it: E. coli DRC41 (acrAB sulA), higher = more signal, called active from +8 up or from −8 down.
The nature of assay [12]: small-molecule binders of probe aLefty1, primary screen, biochemical, small-molecule microarray, 635/667 nm fluorescence (AID 1153).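 Also: score merges spot fluorescence with signal-to-noise ratio from the scanned slide images.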 As to conditions: higher = more signal.
Assay [13] is described as follows: PSAC antagonists in infected red cells, primary screen, cell-based, P. falciparum Indochina, OD700, 1 h (AID 1154). The note with it: P. falciparum Indochina infected RBC osmotic lysis, higher = more signal, called active from +8 up or from −8 down.
The nature of assay [14]: PSAC antagonists in infected red cells, primary screen, cell-based, P. falciparum Indochina, OD700, 2 h (AID 1155).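 Also: lysis reports solute entry through the parasite surface anion channel PSAC; channel blockers reduce lysis of infected cells.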 As to conditions: P. falciparum Indochina infected erythrocytes, osmotic lysis OD700; higher = more signal, called active from +8 up or from −8 down.
Assay [15] in a line: osmotic lysis modulators in infected erythrocytes, primary screen, PSAC antagonist project, cell-based, P. falciparum Indochina, OD700, 3 h (AID 1156). The note with it: higher = more signal, called active from +8 up or from −8 down.
Assay [16] can be described thus: PSAC antagonists in infected red cells, primary screen, cell-based, P. falciparum Indochina, OD700, 18 h (AID 1157). The note with it: P. falciparum Indochina infected erythrocytes, osmotic lysis OD700, 18 h; higher = more signal, called active from +8 up or from −8 down.
The nature of assay [17]: modulators of S6 phosphorylation in cells, primary screen, cell-based, A549, cytoblot, luminescence, serum-stimulated (AID 1158).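 Also: serum-stimulated A549 lung adenocarcinoma cells; signal is phosphorylated S6 detected by cytoblot immunostaining with HRP secondary.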 The note with it: A549 phospho-S6 cytoblot, 5 h, higher = more signal.
Assay [18] addresses NADPH oxidase 2 (Homo sapiens) (UniProt P04839). Nature of the assay: NOX2-dependent H2O2 signal modulators, primary screen, NOX inhibitor project, cell-based, HEK293-NOX2, PMA-stimulated, Amplex Red fluorescence (AID 1159). Also: test concentration not given here. As to conditions: 45 min, higher = more signal, called active from +8 up or from −8 down.
Assay [19] concerns the target NADPH oxidase 4 (Homo sapiens) (UniProt Q9NPH5). Nature of the assay: NOX4-dependent H2O2 signal modulators, primary screen, NOX inhibitor project, cell-based, HEK293-NOX4, tetracycline-induced, Amplex Red fluorescence (AID 1160). The note with it: 45 min, higher = more signal, called active from +8 up or from −8 down.
The target of assay [20] is NADPH oxidase 5 (Homo sapiens) (UniProt Q96PH1). Nature of the assay: NOX5-dependent H2O2 signal modulators, primary screen, NOX inhibitor project, cell-based, HEK293-NOX5, Amplex Red fluorescence (AID 1161). The note with it: HEK293-NOX5, ionomycin, 45 min, higher = more signal.
Chain of NADPH oxidase 5 (Homo sapiens) (Q96PH1 whole entry, looked up): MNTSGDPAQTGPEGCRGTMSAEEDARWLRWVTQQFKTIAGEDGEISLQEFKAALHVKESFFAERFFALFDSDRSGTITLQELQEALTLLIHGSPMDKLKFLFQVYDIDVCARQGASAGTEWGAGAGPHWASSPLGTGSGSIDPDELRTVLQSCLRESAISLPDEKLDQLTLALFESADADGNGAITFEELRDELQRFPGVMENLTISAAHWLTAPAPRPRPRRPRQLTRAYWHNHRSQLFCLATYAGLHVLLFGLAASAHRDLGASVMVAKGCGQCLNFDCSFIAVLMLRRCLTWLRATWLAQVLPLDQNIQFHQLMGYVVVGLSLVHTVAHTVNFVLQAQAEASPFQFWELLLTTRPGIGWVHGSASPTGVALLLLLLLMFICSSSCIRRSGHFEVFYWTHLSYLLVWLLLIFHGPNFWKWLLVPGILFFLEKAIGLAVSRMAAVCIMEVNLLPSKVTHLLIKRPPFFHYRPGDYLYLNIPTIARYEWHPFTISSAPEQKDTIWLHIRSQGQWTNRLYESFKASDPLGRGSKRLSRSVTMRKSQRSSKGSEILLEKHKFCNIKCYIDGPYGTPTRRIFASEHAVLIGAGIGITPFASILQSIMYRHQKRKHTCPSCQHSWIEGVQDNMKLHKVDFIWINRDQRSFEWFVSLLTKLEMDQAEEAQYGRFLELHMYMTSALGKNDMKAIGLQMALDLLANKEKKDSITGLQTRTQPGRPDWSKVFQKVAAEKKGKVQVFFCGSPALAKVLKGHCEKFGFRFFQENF

Calls of active or inactive are those of the source. Unless noted, no rule for the calls is given here.

Chain of Streptavidin (Streptomyces avidinii) (P22629 whole entry, looked up): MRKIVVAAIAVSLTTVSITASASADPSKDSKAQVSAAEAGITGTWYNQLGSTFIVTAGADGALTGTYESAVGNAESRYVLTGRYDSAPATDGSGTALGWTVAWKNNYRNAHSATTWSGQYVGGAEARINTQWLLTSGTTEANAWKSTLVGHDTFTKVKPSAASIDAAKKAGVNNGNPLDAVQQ
Chain of NADPH oxidase 4 (Homo sapiens) (Q9NPH5 whole entry, looked up): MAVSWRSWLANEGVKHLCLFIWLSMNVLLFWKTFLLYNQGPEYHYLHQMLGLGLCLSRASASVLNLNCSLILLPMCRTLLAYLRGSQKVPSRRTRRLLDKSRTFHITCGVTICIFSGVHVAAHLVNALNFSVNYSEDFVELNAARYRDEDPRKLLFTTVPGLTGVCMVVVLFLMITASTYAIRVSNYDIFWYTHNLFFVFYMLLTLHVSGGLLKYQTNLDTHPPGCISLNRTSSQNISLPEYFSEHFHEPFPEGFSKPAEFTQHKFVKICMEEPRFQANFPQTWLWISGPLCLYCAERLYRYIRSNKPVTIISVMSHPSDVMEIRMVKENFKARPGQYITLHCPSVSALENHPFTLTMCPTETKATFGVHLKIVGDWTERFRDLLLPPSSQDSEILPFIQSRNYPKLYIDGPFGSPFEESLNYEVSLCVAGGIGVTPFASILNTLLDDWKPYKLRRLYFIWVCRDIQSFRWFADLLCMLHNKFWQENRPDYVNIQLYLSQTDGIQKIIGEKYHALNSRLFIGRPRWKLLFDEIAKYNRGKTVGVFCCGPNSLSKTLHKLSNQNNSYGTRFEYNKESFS
Chain of NADPH oxidase 2 (Homo sapiens) (P04839 whole entry, looked up): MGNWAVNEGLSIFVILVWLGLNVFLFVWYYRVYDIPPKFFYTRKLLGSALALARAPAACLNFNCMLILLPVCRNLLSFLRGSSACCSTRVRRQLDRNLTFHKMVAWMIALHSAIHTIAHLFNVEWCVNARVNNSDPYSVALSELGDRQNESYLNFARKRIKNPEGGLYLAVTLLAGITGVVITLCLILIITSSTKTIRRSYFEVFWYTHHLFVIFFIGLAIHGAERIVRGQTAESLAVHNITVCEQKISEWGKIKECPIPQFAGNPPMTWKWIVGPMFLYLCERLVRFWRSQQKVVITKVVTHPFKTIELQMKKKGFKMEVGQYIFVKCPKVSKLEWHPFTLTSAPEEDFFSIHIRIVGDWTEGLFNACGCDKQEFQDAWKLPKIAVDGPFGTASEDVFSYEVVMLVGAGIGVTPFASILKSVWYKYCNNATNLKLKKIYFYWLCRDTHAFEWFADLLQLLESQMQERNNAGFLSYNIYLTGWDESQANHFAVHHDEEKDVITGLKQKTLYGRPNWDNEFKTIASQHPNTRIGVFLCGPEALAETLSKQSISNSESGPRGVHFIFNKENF

Take `COC(=O)[C@@]1(Cc2ccc(F)cc2)[C@H]2c3cc(C(=O)N(C)C)n(Cc4ccc(C(F)(F)F)nc4)c3C[C@H]2CN1C(=O)c1ccccc1`: the composite z-score in [1] came out at 0.381; in assay [6], 1.55; in assay [7], 0.36; in assay [8], 0.516; in assay [9], 0.717; in assay [10], 0.521. In assay [12], this compound had a composite z-score of 0.589. The z-score is -3.01 (inactive) in [2]; 0.857 (inactive) in [3]; 1.91 (inactive) in [4]; 1.13 (inactive) in assay [5]; -1 (inactive) in assay [11]; 1.93 (inactive) in [13]. Moreover, the z-score was 0.844 (inactive) in assay [14]; 0.893 (inactive) in assay [15]; 0.987 (inactive) in assay [16]; -0.0002 in [17]; 0.267 (inactive) in assay [18]; 0.32 (inactive) in assay [19]. Moreover, the z-score in assay [20] is 0.568.
On to `CC(C)[Si]1(C(C)C)OCc2cc(-c3ccc(-c4ccc(Cl)c(Cl)c4)o3)nc(-c3ccc(Oc4ccccc4)cc3)c21`, for which the composite z-score in [1] was -0.615; in [6], -0.767; in assay [7] it was -0.382; in assay [8], -1.33; in [9] it was -2.07; in assay [10], -0.976. This compound also registered a composite z-score in [12] of -0.21. In addition, the z-score in assay [2] was -0.558 (inactive); in assay [3] it was 0.457 (inactive); in [4], 0.251 (inactive); in [5] it was -0.835 (inactive); in [11], -1.08 (inactive); in [13], 1.88 (inactive). For the same compound, the z-score in assay [14] is 0.352 (inactive); in assay [15], 0.0032 (inactive); in assay [16], 0.533 (inactive); in assay [17] it was -0.203; in assay [18] it was -4.58 (inactive); in [19] it was 0.169 (inactive). This compound displayed a z-score in [20] of -1.54.
As for `COCCOC(=O)N1C(=O)[C@@]2(c3cc(C#CCNC(N)=O)ccc31)[C@H](c1ccc(O)cc1)N1[C@H](c3ccccc3)[C@H](c3ccccc3)OC(=O)[C@H]1[C@@H]2C(=O)N1CCc2cc(OC)c(OC)cc2C1`, the composite z-score in [1] was 0.0981; in assay [6], 0.468; in assay [7], -0.0448; in assay [8] it was -0.0669; in assay [9], 0.148; in assay [10] it was 0.97. This compound displayed a composite z-score in [12] of 0.208. The z-score in assay [2] was -0.483 (inactive); in assay [3], 0.389 (inactive); in assay [4], -0.0515 (inactive); in assay [5], -0.379 (inactive); in assay [11], -0.872 (inactive); in assay [13], 1.67 (inactive). The z-score is 0.13 (inactive) in assay [14]; 0.018 (inactive) in assay [15]; 0.148 (inactive) in [16]; -0.0879 in [17]; 1.15 (inactive) in [18]; -0.909 (inactive) in [19]. Also, the z-score in assay [20] was 0.891.
With `COc1ccc([Si](C)(C)[C@H]2[C@H](CC(=O)N(CCO)Cc3ccccc3)O[C@@]3(C(=O)N(Cc4cccc(N5CCCCC5=O)c4)c4ccccc43)[C@@H]2C)cc1`, the composite z-score in assay [1] was 0.0763; in assay [6], 0.0037; in assay [7], -0.0719; in assay [8] it was 0.444; in assay [9] it was 0.793; in assay [10] it was 2.13. The same compound had a composite z-score in [12] of 0.109. In addition, the z-score in assay [2] is -4.74 (inactive); in assay [3], -0.937 (inactive); in assay [4], 3.13 (inactive); in assay [5], -1.32 (inactive); in [11], 1.52 (inactive); in assay [13], 11.3 (active). Also, the z-score in assay [14] was 1.31 (inactive); in [15], 0.4 (inactive); in assay [16] it was -0.553 (inactive); in [17] it was 2.6; in assay [18] it was 0.0671 (inactive); in assay [19] it was 0.591 (inactive). The z-score in [20] is 2.24.
In the case of `Cc1ccc(S[C@]2(C(=O)NC3CC3)CC(=O)N(C3Cc4ccccc4C3)[C@@H]2c2ccc(CO)cc2I)cc1`, the composite z-score was -0.547 in assay [1]; -0.441 in [6]; 0.0051 in assay [7]; 0.909 in assay [8]; 0.701 in assay [9]; 0.209 in assay [10]. This compound also had a composite z-score in [12] of 0.227. Moreover, the z-score in [2] is -2.23 (inactive); in assay [3], 0.714 (inactive); in [4], 0.919 (inactive); in assay [5] it was 2.86 (inactive); in assay [11], 0.933 (inactive); in assay [13], 5.18 (inactive). For the same compound, the z-score in assay [14] is 0.943 (inactive); in assay [15], 0.202 (inactive); in [16], 0.254 (inactive); in assay [17], -0.256; in assay [18] it was 1.94 (inactive); in [19] it was -2.66 (inactive). Besides, the z-score in assay [20] was 1.41.
